Test results: ChEMBL document CHEMBL3988442, “University of Dundee, Small-Polar-MMV Screening Library” (2021)
For some assays here: Results with a measured potency or affinity are listed apart.

Experiments:
Set-up in all cases: scale not given: direction of the effect not stated beside the values
[1] = target: Protein translocase subunit SecA (Escherichia coli (strain K12)) (UniProt P10408); test: Assay to Identify E. coli SecA ATPase Inhibitors; type: functional; settings: 30 µM
[2] = target: T1, Ubiquitin-activating enzyme e1, putative (Leishmania donovani (strain BPK282A1)) (UniProt E9BSI1); test: Leishmania donovani Ubiquitin Activating Enzyme (LdE1); type: functional; settings: 30 µM
T1 sequence (whole entry): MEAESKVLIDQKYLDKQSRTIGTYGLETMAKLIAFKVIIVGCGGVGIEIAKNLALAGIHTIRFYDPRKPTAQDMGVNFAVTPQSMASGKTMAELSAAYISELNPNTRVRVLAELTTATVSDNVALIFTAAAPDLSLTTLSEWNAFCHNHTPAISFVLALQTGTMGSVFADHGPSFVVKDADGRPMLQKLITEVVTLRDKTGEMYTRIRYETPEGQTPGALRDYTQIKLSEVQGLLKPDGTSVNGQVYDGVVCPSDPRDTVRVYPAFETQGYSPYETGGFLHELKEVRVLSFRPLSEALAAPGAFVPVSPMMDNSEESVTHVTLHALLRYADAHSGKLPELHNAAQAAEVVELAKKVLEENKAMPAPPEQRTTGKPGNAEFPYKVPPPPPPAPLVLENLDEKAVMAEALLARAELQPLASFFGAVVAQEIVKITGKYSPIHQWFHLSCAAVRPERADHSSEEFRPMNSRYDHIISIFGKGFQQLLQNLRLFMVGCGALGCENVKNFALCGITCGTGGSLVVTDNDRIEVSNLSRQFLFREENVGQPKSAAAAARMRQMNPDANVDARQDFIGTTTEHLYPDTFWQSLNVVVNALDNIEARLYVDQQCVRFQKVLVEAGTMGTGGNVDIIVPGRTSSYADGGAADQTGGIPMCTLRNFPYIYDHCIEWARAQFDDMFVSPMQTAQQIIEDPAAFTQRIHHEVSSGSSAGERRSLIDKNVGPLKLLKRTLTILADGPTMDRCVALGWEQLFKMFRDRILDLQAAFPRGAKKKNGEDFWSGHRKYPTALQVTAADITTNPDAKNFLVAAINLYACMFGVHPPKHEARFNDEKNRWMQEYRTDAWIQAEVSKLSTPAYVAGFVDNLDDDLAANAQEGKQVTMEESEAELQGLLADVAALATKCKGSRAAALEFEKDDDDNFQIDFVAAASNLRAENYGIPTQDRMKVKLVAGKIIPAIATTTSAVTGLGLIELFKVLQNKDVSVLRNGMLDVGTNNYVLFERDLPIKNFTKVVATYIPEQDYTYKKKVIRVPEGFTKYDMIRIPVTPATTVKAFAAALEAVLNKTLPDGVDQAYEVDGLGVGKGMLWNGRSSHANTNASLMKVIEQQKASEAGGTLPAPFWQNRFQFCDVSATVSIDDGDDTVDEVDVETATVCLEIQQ

[3] = target: AMP-activated protein kinase, AMPK (Homo sapiens) (UniProt P54646+O43741+P54619+Q9UGJ0+Q9Y478+Q13131+Q9UGI9); test: AMP-dependent Kinase enzyme assay. An in vitro enzyme assay that detects ADP turnover that is directly proportional to AMPK activity. This uses naive AMPK that is activated during the assay with MK-8722; type: functional; settings: 30 µM
[4] = target: Sialic acid-binding Ig-like lectin 9 (Homo sapiens) (UniProt Q9Y336); test: Hs-Siglec9 ALPHAscreen SOP 20170721; settings: 10 µM
Trypanosoma cruzi = test: Trypanosoma cruzi phosphomannomutase and mannose-1-phosphate guanylyltransferase assay; type: functional; settings: 10 µM
[5] = target: T2, Arginase-2, mitochondrial (Homo sapiens) (UniProt P78540); test: in vitro enzyme assay to detect the production of urea directly proportional to the activity of Arginase II; type: functional; settings: 33.3 µM; note: in the data most compounds retested in dose-response had high values
T2 sequence (whole entry): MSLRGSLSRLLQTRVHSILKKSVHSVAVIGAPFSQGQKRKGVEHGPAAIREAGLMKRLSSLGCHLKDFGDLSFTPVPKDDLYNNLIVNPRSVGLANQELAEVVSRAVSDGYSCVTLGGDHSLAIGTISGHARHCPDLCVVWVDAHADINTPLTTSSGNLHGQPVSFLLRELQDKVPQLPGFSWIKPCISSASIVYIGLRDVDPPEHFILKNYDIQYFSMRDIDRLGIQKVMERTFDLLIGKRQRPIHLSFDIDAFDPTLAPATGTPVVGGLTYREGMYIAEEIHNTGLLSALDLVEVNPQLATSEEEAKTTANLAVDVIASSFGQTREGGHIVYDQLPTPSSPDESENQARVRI

[6] = target: T3, Proteasome subunit beta (Trypanosoma cruzi) (UniProt O96673); test: Trypanosoma cruzi proteasome chymotrypsin-like activity (TcProtChymo) assay.; note: in the data most compounds retested in dose-response had high values; type: functional; settings: 9.37 µM
T3 sequence (whole entry): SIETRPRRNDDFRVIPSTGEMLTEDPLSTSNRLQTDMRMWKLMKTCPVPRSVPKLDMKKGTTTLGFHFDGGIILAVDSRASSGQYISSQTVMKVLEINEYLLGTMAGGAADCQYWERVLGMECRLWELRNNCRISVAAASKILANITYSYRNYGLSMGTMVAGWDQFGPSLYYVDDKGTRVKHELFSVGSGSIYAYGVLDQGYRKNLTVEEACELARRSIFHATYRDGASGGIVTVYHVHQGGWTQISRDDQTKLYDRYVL

Homo sapiens = species: Homo sapiens; test: To identify inhibition of the IFN signalling (Jak-Stat) pathway via expression of an eGFP reporter gene under the control of an IFN-stimulated response element (ISRE) containing MxA promoter.; type: functional; settings: 30 µM
[7] = target: T4, Tyrosyl-tRNA synthetase, putative (Trypanosoma cruzi (strain CL Brener)) (UniProt Q4DSP6); test: Trypanosoma cruzi tyrosyl tRNA synthetase (TcYRS) _High Tyrosine SOP; type: functional; settings: 30 µM; note: in the data most compounds retested in dose-response had high values
T4 sequence (whole entry): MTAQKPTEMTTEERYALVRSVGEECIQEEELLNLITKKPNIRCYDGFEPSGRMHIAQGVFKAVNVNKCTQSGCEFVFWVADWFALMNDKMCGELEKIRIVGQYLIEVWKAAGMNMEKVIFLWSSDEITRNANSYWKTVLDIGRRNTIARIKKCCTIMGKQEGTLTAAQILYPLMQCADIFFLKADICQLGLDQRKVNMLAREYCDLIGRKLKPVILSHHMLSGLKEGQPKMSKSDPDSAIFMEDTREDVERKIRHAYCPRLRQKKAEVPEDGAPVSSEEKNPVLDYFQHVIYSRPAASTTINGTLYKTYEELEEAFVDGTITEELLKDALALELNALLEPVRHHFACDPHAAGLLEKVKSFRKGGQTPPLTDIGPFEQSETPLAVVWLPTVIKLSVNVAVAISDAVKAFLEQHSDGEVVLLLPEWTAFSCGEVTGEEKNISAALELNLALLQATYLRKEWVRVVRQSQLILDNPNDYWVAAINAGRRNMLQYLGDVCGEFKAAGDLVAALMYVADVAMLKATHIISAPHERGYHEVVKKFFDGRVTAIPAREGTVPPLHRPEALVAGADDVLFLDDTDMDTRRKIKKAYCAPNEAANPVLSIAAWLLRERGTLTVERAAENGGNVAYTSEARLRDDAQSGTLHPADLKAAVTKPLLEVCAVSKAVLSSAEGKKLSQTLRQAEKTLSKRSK

[8] = target: T4, Tyrosyl-tRNA synthetase, putative (Trypanosoma cruzi (strain CL Brener)); test: Trypanosoma cruzi tyrosyl tRNA synthetase (TcYRS) SOP; type: functional; settings: 30 µM
[9] = target: Chromo domain-containing protein 1 (Saccharomyces cerevisiae (strain ATCC 204508 / S288c) (Baker's yeast)) (UniProt P32657); test: ScCHD-1 Enzyme Inhibition Assay; type: functional; settings: 30 µM; note: in the data most compounds retested in dose-response had high values
Chromo domain-containing protein 1 (Saccharomyces cerevisiae (strain ATCC 204508 / S288c) (Baker's yeast)), sequence (P32657 whole entry, the tested form may be a part): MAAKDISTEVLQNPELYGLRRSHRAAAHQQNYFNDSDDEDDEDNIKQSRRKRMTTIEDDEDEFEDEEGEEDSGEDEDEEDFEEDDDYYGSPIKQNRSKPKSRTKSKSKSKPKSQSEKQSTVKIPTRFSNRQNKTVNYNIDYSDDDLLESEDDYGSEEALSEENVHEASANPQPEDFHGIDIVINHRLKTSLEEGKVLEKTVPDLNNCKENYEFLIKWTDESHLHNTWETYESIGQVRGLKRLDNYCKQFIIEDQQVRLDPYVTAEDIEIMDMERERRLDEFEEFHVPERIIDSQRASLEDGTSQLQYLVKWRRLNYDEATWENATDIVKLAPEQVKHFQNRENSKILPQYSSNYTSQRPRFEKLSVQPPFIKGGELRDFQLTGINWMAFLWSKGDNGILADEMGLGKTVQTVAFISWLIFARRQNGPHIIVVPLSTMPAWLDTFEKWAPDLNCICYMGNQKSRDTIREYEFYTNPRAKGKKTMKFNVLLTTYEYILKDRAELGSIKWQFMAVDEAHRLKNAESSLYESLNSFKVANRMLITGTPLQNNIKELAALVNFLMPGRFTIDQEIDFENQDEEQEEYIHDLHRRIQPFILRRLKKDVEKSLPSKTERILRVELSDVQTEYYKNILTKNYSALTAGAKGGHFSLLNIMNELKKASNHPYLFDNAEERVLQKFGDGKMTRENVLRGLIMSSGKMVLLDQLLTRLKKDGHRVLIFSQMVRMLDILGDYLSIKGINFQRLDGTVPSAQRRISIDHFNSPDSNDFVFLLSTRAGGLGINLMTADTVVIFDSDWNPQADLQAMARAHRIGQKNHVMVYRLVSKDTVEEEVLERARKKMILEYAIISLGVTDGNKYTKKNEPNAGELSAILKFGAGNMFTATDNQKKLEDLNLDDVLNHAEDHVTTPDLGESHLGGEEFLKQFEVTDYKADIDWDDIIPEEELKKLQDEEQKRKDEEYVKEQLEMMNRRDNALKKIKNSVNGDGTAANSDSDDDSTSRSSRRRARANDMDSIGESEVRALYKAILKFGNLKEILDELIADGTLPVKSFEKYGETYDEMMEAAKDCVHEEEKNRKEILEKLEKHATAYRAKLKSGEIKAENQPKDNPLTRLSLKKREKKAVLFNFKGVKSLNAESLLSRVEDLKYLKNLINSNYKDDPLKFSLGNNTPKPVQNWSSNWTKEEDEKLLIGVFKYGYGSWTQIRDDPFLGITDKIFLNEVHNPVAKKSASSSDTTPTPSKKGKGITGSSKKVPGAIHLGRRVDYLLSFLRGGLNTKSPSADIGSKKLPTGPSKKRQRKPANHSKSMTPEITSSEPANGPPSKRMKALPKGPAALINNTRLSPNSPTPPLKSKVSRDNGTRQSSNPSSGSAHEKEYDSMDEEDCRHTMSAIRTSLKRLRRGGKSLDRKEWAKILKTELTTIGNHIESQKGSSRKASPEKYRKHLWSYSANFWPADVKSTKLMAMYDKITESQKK

Protein translocase subunit SecA (Escherichia coli (strain K12)), sequence (P10408 whole entry): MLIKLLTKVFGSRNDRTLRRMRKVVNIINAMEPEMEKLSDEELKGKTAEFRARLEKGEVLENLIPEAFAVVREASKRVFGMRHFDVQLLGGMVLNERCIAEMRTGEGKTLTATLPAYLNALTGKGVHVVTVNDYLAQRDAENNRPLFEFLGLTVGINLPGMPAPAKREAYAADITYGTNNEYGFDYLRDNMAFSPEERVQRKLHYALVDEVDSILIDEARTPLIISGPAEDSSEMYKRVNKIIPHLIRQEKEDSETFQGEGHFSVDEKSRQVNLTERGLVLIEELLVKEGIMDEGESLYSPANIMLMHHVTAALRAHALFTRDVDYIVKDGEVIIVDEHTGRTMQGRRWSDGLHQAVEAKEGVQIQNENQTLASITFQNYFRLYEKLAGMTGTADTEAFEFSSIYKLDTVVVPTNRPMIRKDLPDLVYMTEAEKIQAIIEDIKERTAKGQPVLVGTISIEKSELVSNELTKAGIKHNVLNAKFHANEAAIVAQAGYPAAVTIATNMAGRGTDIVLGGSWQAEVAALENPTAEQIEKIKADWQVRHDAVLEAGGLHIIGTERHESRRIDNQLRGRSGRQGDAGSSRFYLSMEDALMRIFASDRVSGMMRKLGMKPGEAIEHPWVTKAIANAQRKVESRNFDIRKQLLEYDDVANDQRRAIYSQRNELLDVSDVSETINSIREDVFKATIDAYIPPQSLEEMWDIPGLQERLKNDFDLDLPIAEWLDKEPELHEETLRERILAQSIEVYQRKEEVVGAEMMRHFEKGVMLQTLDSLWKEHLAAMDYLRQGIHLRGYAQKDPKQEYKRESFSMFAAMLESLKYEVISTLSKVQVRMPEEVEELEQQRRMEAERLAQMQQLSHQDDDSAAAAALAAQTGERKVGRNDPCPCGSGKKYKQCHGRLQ
Sialic acid-binding Ig-like lectin 9 (Homo sapiens), sequence (Q9Y336 whole entry): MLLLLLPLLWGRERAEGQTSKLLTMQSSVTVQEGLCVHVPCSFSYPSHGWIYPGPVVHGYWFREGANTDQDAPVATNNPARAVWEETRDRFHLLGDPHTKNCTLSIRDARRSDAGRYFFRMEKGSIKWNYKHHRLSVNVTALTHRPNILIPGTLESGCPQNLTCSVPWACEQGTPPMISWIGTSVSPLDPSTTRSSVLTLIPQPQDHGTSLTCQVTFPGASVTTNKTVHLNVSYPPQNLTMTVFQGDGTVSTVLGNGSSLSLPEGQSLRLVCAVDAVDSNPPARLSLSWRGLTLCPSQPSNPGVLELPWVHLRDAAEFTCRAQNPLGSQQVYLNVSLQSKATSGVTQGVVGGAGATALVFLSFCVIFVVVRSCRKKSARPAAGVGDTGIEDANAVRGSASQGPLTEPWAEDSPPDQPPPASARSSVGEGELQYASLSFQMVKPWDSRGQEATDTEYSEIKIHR

SMILES | Percent Effect [1] [%] | Percent Effect [2] [%] | Percent Effect [3] [%] | Percent Effect [4] [%] | Percent Effect (Trypanosoma cruzi) [%] | Percent Effect [5] [%] | Percent Effect [6] [%] | Percent Effect (Homo sapiens) [%] | Percent Effect [7] [%] | Percent Effect [8] [%] | Percent Effect [9] [%]
CN(Cc1ccc(C#N)cc1)Cc1noc(C(C)(C)C)n1 | -3.57 | 0 | -1.73 | 0.255 | -0.885 | 2.76 | 3 | 8.86 | -1.07 | -1.24 | 2.69
O=C(C1CCC1)N1CCN(C(=O)c2cnccn2)[C@H]2CS(=O)(=O)C[C@H]21 | -0.271 | 13.5 | -3.89 | 16.5 | 7.34 | 0.476 | 9.65 | 3.49 | 4.76 | 17.1 | -3.81
O=C(c1ccncc1)N1CCCn2c(CN3CCCCC3)nnc2C1 | -3.23 | 2.67 | 9.49 | 2.61 | 4.13 | -5.36 | 5.9 | -3.57 | 5.32 | -1.28 | 1.13
CCN1CCC(CNCc2cc(OC)ccc2OC)C1 (stereo not given) | -3.32 | 0 | -0.832 | -3.34 | -5.66 | 0.417 | 6.17 | 0.331 | 0.99 | 1.22 | -0.855
CC(C)c1noc(CN(Cc2ccccc2F)C2CC2)n1 | -1.22 | 15.6 | -0.613 | 8.23 | 3.64 | -75.9 | 22.5 | 10.9 | 7.53 | 18.5 | -1.83
Cc1nn(C)c(C)c1CC(=O)N1CCC(N(C)c2cccnn2)CC1 | 0.112 | 15.8 | 0.809 | -2.31 | -2.82 | 4.98 | 10.5 | 42.1 | 3.43 | 4.88 | -9.53
O=c1ccc2c(n1CCN1CCCC1)CCN(Cc1ccoc1)CC2 | -1.68 | 8.22 | -4.13 | 13.3 | 7.94 | -9.58 | 10.7 | 19.6 | 8.33 | 13.6 | -2.06
CC(NC(=O)NCC1(O)CCC1)c1ccc(OCC2CC2)c(F)c1 (stereo not given) | -6.25 | 10.5 | 0.839 | 9.9 | 1.85 | -24.9 | 10.3 | 14 | 3.19 | 7.79 | -3.31
CC(C)(C)NC(=O)NC(=O)CNC(C)(C)c1ccc2c(c1)OCCO2 | -5.89 | 13.5 | -6.92 | 1.3 | 0.472 | -4.01 | 6.67 | 11.6 | 4.43 | 13.6 | -5.2
OCCN1CCOC2(CCCN(c3cccc(F)c3)C2)C1 (stereo not given) | -3.44 | 13.3 | 5.94 | -3.82 | 0.394 | 0.233 | 8.55 | 3.49 | 10.6 | 24.4 | -6.84
